This note sets out measurements from PubChem BioAssay AID651803 (National Center for Advancing Translational Sciences (NCATS), 2012).

SMILES strings stand for the structures. In all, about 1,200 compounds went through this assay and fewer than 10 were called active. Calls follow the shape of the dose curve; as a rule, active = well fitted curve in the direction sought with a large enough effect; inconclusive = small, poorly fitted or top-dose-only effect, or another doubt; inactive = no such curve, though single readings can be large or run the other way. These entries were drawn from the full list.

The target in this test is Transcriptional regulator ERG (Homo sapiens) (UniProt P11308). Kind of test: qHTS for Small Molecule Inhibitors of the ERG Ets/DNA interaction: TR assay against cherry picks. Particulars: ERG Ets domain-DNA fluorescence polarization, Texas red probe; series mostly up to 154 µM. The source says: The Ets family of proteins is a family of ~30 conserved transcription factors defined by the presence of an ~85 amino acid domain referred to as the Ets domain, which mediates sequence-specific DNA binding to a core DNA element GGAA/T.The Ets family member ERG has been linked to several neoplasms. […] More extensive studies of the effects of over-expression of ERG in prostate cells have recently been carried out and have shown that over-expression of ERG results in increased invasion. […] We will carry out a high throughout screen to identify inhibitors of the interaction between ERG and DNA using a fluorescence polarization (FP) assay with a His-tagged ERG Ets domain and fluorescently-labeled DNA probes to develop small molecule inhibitors of this interaction as probes to test this hypothesis and lay the groundwork for the development of targeted therapies against ERG. This is the confirmation against the cherry picks in theprimary screening assay. NIH Molecular Libraries Probe Production Network [MLPCN] NIH Chemical Genomics Center [NCGC] Grant: NS066464 PI Name: John Bushweller, University of Virgina
Chain of Transcriptional regulator ERG (Homo sapiens) (P11308 whole entry, looked up, the tested form may be a part): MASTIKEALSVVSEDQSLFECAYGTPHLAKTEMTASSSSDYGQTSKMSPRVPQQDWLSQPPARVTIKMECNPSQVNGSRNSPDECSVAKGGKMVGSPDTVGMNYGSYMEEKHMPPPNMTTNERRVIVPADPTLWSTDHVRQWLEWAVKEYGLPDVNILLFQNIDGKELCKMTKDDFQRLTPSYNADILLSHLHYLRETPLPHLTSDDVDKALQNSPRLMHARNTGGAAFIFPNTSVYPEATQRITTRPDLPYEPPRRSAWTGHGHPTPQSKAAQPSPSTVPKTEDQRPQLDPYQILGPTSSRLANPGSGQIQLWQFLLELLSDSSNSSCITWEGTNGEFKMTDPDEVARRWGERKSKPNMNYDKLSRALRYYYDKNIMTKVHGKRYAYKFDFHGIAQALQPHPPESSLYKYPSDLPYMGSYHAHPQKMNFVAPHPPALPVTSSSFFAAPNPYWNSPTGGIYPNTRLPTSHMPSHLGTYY
1.5 ul of protein solution (1 uM ERG domain in 300mM KCl, 50mM Tris-HCl, 1mM EDTA, 1mM DTT, pH 7.5); 20 nl Control plate and compound library plate; 1.5 ul mixture of 5 nM Fluorescein-DNA and 100nM Texas-615-DNA solution in same buffer as above solution; measure fluorescence polarization sequentially for fluorescein (Excitation = 480 nm, Emission = 535s, 535p nm) and Texas red (Excitation = 555 nm, Emission = 632s, 632p nm).
As for `COc1ccc(CN2CCC(C(=O)N3CCCC(C)C3)CC2)cc1OC` (configuration not stated), the outcome was inactive. For the compound `Cc1ccc(NS(=O)(=O)c2cc(Br)cnc2N)c(Cl)c1`, the outcome was inactive. For `CCOc1cc(S(=O)(=O)n2ccc(C)n2)ccc1Br`, the compound was called inactive. The same measure for `COc1ccc(NC(=O)C2CC(=O)n3c(nc4ccccc43)N2)cc1` (configuration not stated): “inactive”. The same measure for `COc1ccc(OC)c(NC(=O)c2cccc(NC(=O)c3ccccc3)c2)c1`: “inactive”. The value for `COc1ccc(CNCCC2(C(C)C)CCOC(C)(C)C2)cc1` (configuration not stated) was “inactive”; that for `O=C(NCCCN1CCOCC1)c1ccc(CSc2ccc(Cl)cc2)cc1` was “inactive”; that for `O=C(CN1C(=O)CS/C1=C\c1nc(-c2ccc(Cl)cc2)cs1)Nc1cccnc1Cl` was “inactive”. Turning to `NCCNc1ccc2nnnn2n1`, the call was inactive.

In the case of `CCN(CC)S(=O)(=O)c1cccc(-c2nc3n(n2)Cc2ccccc2-3)c1`, the outcome was inactive.

With `O=C(COc1ccc(-c2ccccc2)cc1)N1CCN(C(=O)c2cccs2)CC1`, the compound was classed as inactive. On to `Cc1cc(/C=C(\C#N)C(=O)Nc2ccccc2)c(C)n1-c1ccc(C(=O)O)cc1`, for which the call was inactive. Regarding `Cc1ccc(C=Nc2cccnc2N)cc1`, the result was inactive. The same measure for `CC(C)C1NC(=S)N(Cc2ccccc2)C1=O` (configuration not stated): “inactive”; for `Cc1nc2ccccc2c(=O)n1NC(=O)c1cccnc1Cl`: “inactive”. The value for `COc1ccc(CCn2c(C)cc(C(=O)COC(=O)c3cnc(C)cn3)c2C)cc1` was “inactive”; that for `CCC(CC)COC(=O)C(C#N)c1nc2ccccc2nc1N1CCN(CC)CC1` (configuration not stated) was “inactive”; that for `CCc1ccccc1N(CC(=O)NCc1ccco1)C(=O)CCC(=O)Nc1ccccn1` was “inactive”.

In the case of `COc1ccc(NC(=O)CSCC(=O)N(C)Cc2cccc(OC)c2OC)cc1`, the result was inactive.

For `CN(C)c1ccc2c3c(ccc(N(C)C)c13)C(=O)OC2`, the compound was classed as inactive. The value for `COc1ccc(NC(=S)NCc2ccc3c(c2)cc(C)n3C)cc1` was “inactive”; that for `Cc1cc2cc(CNC(=O)c3ccc(S(=O)(=O)N4CCCCC4)cc3)ccc2n1C` was “inactive”. The value for `COc1cc(OC)c(N(C)S(=O)(=O)c2cccc(C(=O)NC(C)C3CC4CCC3C4)c2)cc1Cl` (configuration not stated) was “inactive”; that for `Nc1nc(Cl)c2ncn(C3OC(CO)C(O)C3O)c2n1` (configuration not stated) was “inactive”.

In the case of `CC(C)(C)c1ccc(OCC(=O)Nc2cccc(S(=O)(=O)NC3=NCCCCC3)c2)cc1`, the call was inactive.

For `CCc1nc2ccccc2c(C(=O)NCc2ccccc2)c1C`, the call was inactive. The same measure for `COC(=O)c1cc(NC(=O)c2c(Cl)cnn2C)cc(C(=O)OC)c1`: “inactive”; for `O=C(CC(c1ccccc1)c1cc(Cl)ccc1O)NCCCN1CCOCC1` (configuration not stated): “inactive”; for `Cc1cccc(N2C(=O)CC(Cn3nc(C)cc3C)C2=O)c1` (configuration not stated): “inactive”. Take `CC1=CC(=O)C(C(C)C)=C/C1=C(\c1cc(C(C)C)c(OP(=O)(O)O)cc1C)c1ccccc1C(=O)O`: the call was inactive. The value for `Nc1c(C(=O)O)cnn1-c1ccccc1` was “inactive”; that for `OC(Cn1cnnc1)c1ccccc1` (configuration not stated) was “inactive”; that for `COc1ccccc1NS(=O)(=O)c1cc(C(=O)N2CCCC2)ccc1C` was “inactive”. The same measure for `COc1ccc(-c2nc3n(n2)C(c2ccccc2OC)C(C(=O)Nc2cccnc2)=C(C)N3)cc1` (configuration not stated): “inactive”; for `COc1ccc2c(CCNC(=O)/C=C/c3ccc(OC)c(OC)c3)c[nH]c2c1`: “inactive”. On to `O=C(/C=C/c1ccc([N+](=O)[O-])cc1)NCc1ccco1`, for which the outcome was inactive. The same measure for `CC1(C)C2CCC1(CS(=O)(=O)N1CCC(C(N)=O)CC1)C(=O)C2` (configuration not stated): “inactive”; for `CC(C)CNC(=O)CCc1nc(-c2ccccc2)no1`: “inactive”; for `COc1ccc(N/C=C(\C(C)=O)c2ccc(OC)c(OC)c2)cc1OC`: “inactive”.

As for `O=C(CNC(=S)N(CCCN1CCOCC1)Cc1cccs1)NC1CCCCC1`, the compound was classed as inactive. The same measure for `O=C(COc1ccc(F)cc1)Nc1nnc(-c2ccncc2)s1`: “inactive”.

On to `COc1ccc(CCCC(=O)Nc2cc(C)ccc2OC)cc1`, for which the compound was called inactive. The same measure for `CCOC(=O)C1CCCN(C(=O)c2nn(-c3ccc(C)cc3)c(=O)n(C)c2=O)C1` (configuration not stated): “inactive”; for `O=[N+]([O-])c1ccc(S(=O)(=O)N/N=C/c2ccsc2)cc1`: “inactive”. The same measure for `O=C(Nc1ccc(N2CCOCC2)cc1)c1ccc2nc(-c3ccco3)c(-c3ccco3)nc2c1`: “inactive”. The value for `CCn1c(=O)cc(OCC(=O)Nc2ccccc2C#N)c2ccccc21` was “inactive”; that for `CCOC(=O)C(=O)c1c(-c2ccccc2)nc2ccccn12` was “inactive”; that for `O=C(NCC(=O)N(c1ccccc1)C(C(=O)NC1CCCCC1)c1cccnc1)c1ccco1` (configuration not stated) was “inactive”.

Take `C[C@H](CO)N1C[C@H](C)[C@@H](CN(C)CC2CC2)Oc2c(NC(=O)C3CC3)cccc2C1=O`: the call was inactive. The same measure for `CCOc1ccccc1C1CC(c2ccc(Br)cc2)Nc2nc(N)nn21` (configuration not stated): “inactive”. For the compound `COc1ccc(/C=C/C(=O)Nc2c(C(=O)O)[nH]c3ccccc23)cc1OC`, the compound was classed as inactive. The value for `COc1ccc(-c2noc(Cn3c(=O)c4ccccc4n(CC(=O)Nc4cccc(C(F)(F)F)c4)c3=O)n2)cc1` was “inactive”; that for `COCCNC(=O)CSc1nc2ccccc2c(=O)n1-c1cccc(OC)c1` was “inactive”. Take `CCCCSc1cc(=O)n(-c2ccccc2)nc1C(=O)OCC`: the compound was classed as inactive.

As for `COc1c2c(c(CCC(=O)O)c3c1C=CC(C)(C)O3)OC(C)(C)C=C2`, the result was inactive.

For the compound `CC1Cc2ccccc2N1CC(=O)Nc1ccc2c(c1)OCO2` (configuration not stated), the compound was called inactive. Regarding `CCC(C)NCCCOc1ccc(C)cc1OC` (configuration not stated), the compound was called inactive. The value for `CCc1ccc(S(=O)(=O)NC2CC(C)(C)NC(C)(C)C2)cc1` was “inactive”; that for `Cc1cc2nc(-c3ccc[nH]c3=O)n(Cc3ccccc3F)c2cc1C` was “inactive”. The same measure for `COc1ccc(OCCN2CCN(C(=O)c3ccc(OC(F)F)c(OC)c3)CC2)cc1`: “inactive”. The value for `COc1ccc(C(=O)N(C)Cc2ccc(C)o2)cc1OC1CCN(C(C)C)CC1` was “inactive”; that for `COC(=O)C(CSCc1ccccc1)NC(=O)CSc1nc(N)cc(=O)[nH]1` (configuration not stated) was “inactive”.

On to `COc1ccc2cc(CO)c(Cl)nc2c1`, for which the compound was called inactive. As for `Cc1cccc(-c2cnn(-c3cccc([N+](=O)[O-])c3)c2N)c1`, the compound was classed as inactive. `CC(=O)Nc1ccc(SCC(=O)N(C)C2CCS(=O)(=O)C2)cc1` (configuration not stated): the result was inactive.

`CC(C)=CCOc1ccc2ccc(=O)oc2c1`: the compound was called inactive. For the compound `CCOC(=O)COc1ccc(/C=C2/C(=O)NN(c3ccc(F)cc3)C2=O)cc1OC`, the compound was classed as inactive. As to `Cc1ccc(-c2nnn(CC(=O)N(c3ccccc3)C(C(=O)NCC3CCCO3)c3ccc(F)cc3)n2)o1` (configuration not stated), the compound was classed as inactive. The same measure for `Cc1ccc(CNC(=O)COc2ccc(S(=O)(=O)N3CCCC3)cc2)cc1`: “inactive”. The same measure for `O=C(OCCOCCN=C1NS(=O)(=O)c2ccccc21)c1ccccc1Br`: “inactive”. The value for `CC(=O)Nc1ccc(NC(=O)Cn2c(=O)n(-c3ccccc3)c(=O)c3oc4ccccc4c32)cc1` was “inactive”. Regarding `COc1ccc(C(=O)n2nc(C)c(Br)c2C)cc1OC`, the call was inactive. The same measure for `N#Cc1c(C(F)(F)F)cc(-c2cccs2)nc1SCC(=O)Nc1cccc(Br)c1`: “inactive”; for `N#CCCN(C(=S)NC(=O)C1CCCCC1)c1ccccc1F`: “inactive”. The value for `Cc1ccc2c(COC(=O)c3ccccc3Br)cc(=O)oc2c1` was “inactive”.

For `COc1ccc(NC(=O)NCc2ccccn2)c(OC)c1`, the result was inactive. The value for `O=C(c1ccccc1)c1ccc[nH]1` was “inactive”; that for `Cc1ccc([N+](=O)[O-])c2c1C(N1CC(C)OC(C)C1)C(C)(C)O2` (configuration not stated) was “inactive”; that for `COc1ccccc1NC(=O)Cn1c(=O)n(CCC(=O)NCC2CCCO2)c(=O)c2cc(OC)c(OC)cc21` (configuration not stated) was “inactive”.

In the case of `Clc1ccc(-c2csc(N/N=C/c3ccco3)n2)cc1`, the result was inactive.

As to `CCOC(=O)CC1COCCN1Cc1cn[nH]c1-c1cc(OC)c(OC)c(OC)c1` (configuration not stated), the compound was classed as inactive. As to `COc1cc(C(=O)Nc2ccc(Cl)c([N+](=O)[O-])c2)cc(OC)c1OC`, the call was inactive. For `COc1cccc2c1C(=N)c1c(O)c3c(c(O)c1C2=O)CC(O)(C(C)=O)CC3OC1CC(N)C(O)C(C)O1` (configuration not stated), the outcome was inactive.

With `O=C(NCc1cccc(Cl)c1)c1ccncc1`, the result was inactive.

Take `Cc1cccc(C)c1NC(=O)C1(N2C(=O)CC2c2ccccc2)CCCCC1` (configuration not stated): the result was inactive. The same measure for `CC1(C)CC2CC(C)(CN2C(=O)c2ccc([N+](=O)[O-])cc2)C1` (configuration not stated): “inactive”. In the case of `CN(C)c1nc(N)nc(Cn2nnc(-c3ccc(C(F)(F)F)cc3)n2)n1`, the call was inactive. The same measure for `CC(NC(=O)c1cn(C)c2ccc(S(=O)(=O)N3CCCC3)cc2c1=O)c1ccccc1` (configuration not stated): “inactive”. The same measure for `Cc1[nH]c(=O)[nH]c(=O)c1/C=N/NC(=O)[C@H](C)N`: “inactive”; for `CCOC(=O)N1CCC(NC(=O)CSCc2nc(-c3ccc(OCC)cc3)oc2C)CC1`: “inactive”. The value for `CC(C)(O)CN(CCCNC(=S)Nc1ccccc1)C(=S)Nc1ccccc1` was “inactive”; that for `S=c1[nH]nc(CSCCOc2ccccc2)o1` was “inactive”; that for `Cn1c(CO)cnc1SCc1ccc(F)cc1` was “inactive”. Consider `COc1ccc(CNC(=O)c2cccnc2SC)cc1OC`, for which the result was inactive. The same measure for `Cc1cc(C)c2c(N)c(C(=O)c3ccc(Cl)cc3)sc2n1`: “inactive”. The value for `CCC1Oc2ccccc2N(CC(=O)NC2CC2)C1=O` (configuration not stated) was “inactive”; that for `Oc1c(Cl)cc(Oc2cc(Cl)c(O)c(CN3CCOCC3)c2)cc1CN1CCOCC1` was “inactive”; that for `COc1ccc(S(=O)(=O)NCCNC(=O)N2CCOCC2)cc1` was “inactive”. For the compound `O=C(CCNC(=O)c1ccccc1Cl)NCCCSc1ccccc1`, the compound was classed as inactive.

For the compound `Cn1c(CNC(=O)c2cccs2)n[nH]c1=S`, the compound was classed as inactive. Take `CCCCC1=NN(C(=O)c2ccco2)C(O)(C(F)(F)F)C1` (configuration not stated): the outcome was inactive.

As for `CCC(=O)N1CCN(c2nc3ccc(Br)cc3s2)CC1`, the compound was called inactive.
